High-throughput results from PubChem BioAssay.
p53null 39C tox – p53 null cell cytotoxicity, nonpermissive temperature. H1299 p53-null (neo) cells, 39C, ATPlite viability, 24 h. Potency, µM (titrated, usually from 46.1 µM), most hits filed as cytotoxic. 55,000 compounds, 0.97% hits; also: nearly all actives have a fitted effect of over 50% in size
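Temperature-shift cytotoxicity format: compound titrations on p53-null or A138V-expressing H1299 cells held 24 hr at 39C, cell ATP then measured, AC50 from Hill model.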
GALC G270D act – galactocerebrosidase G270D activity enhancement, cell-based; 45,000 compounds, 0.1% hits; Potency, µM (top dose mostly 57.5 µM), most hits filed as activators; AID 1159614; 145M-Twi-hGALC-G270D cells (Twitcher mouse brain line with human GALC G270D), HMU-beta-Gal fluorescence, 48 h; P54803; also: nearly all actives have a fitted effect of over 65% in size
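Mutant human GALC (G270D), stably expressed in a Twitcher mouse brain cell line lacking endogenous GALC, is measured in live-treated cells via 6-hexadecanoylamino-4-methylumbelliferyl-β-galactoside hydrolysis (0.1 mM final, pH 5.2) with fluorescent detection.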
p53null 32C tox – p53 null cell cytotoxicity, permissive temperature. AID 903. 55,000 compounds, 0.62% hits. Potency, µM (titrated, usually from 46.1 µM), actives largely listed as cytotoxic. H1299-neo p53 null cells, ATP luminescence, 24 h, 32C; also: nearly all actives have a fitted effect of over 55% in size
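ATP-content luminescence in p53-null H1299-neo cells after 24 h compound exposure (up to 46 uM) at 32C permissive temperature; 0% and 100% killing set by DMSO and 100 uM tamoxifen; Hill-equation AC50.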
NTMT1 inh – blocks human N-terminal methyltransferase 1 activity; NTMT1 MTase-Glo SAH luminescence, purified enzyme; 59,000 compounds, 2.5% hits; Potency, µM (highest dose often 114 µM), actives largely listed as inhibitors; also: nearly all actives have a fitted effect of over 65% in size
Target sequence (Q9BV86 whole entry, looked up): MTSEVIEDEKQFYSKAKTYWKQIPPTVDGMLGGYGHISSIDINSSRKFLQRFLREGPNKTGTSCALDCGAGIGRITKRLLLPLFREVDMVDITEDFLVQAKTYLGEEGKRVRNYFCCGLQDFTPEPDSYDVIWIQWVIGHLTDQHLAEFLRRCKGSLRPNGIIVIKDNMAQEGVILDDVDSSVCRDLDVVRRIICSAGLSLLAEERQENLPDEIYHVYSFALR
GPR32 ag – GPR32 (DRV1) agonism, beta-arrestin recruitment. O75388. CHO-K1 GPR32 beta-arrestin PathHunter luminescence, 90 min; zero percent set by DMSO-only wells. activation, % at 76.9 µM. 48,000 compounds, 2.5% hits. AID 1346428;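 active = activation of at least 60% and not above a set upper limit, about 1 call in 100 departs from these limits; inconclusive = activation of 40% to 60%, or above that upper limit; inactive = activation under 40%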
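Using DMSO wells as EC0, agonist-induced signal was taken as chemiluminescence from beta-Gal reconstituted upon beta-arrestin recruitment to GPR32 in CHO-K1 cells after 90 min compound treatment.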
OvCa metastasis – blocks SKOV3ip1 adhesion and invasion in omental model. Potency, µM (titrated, usually from 45.8 µM), most hits filed as inhibitors. SKOV3ip1-GFP adhesion/invasion on 3D omental model, fluorescence. 46,000 compounds, 0.1% hits; also: nearly all actives have a fitted effect of over 65% in size
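Adhesion/invasion was scored as fixed GFP-labeled SKOV3ip1 cell counts (488/509 nm), normalized to DMSO and tomatine controls. Cancer cells in serum-free medium, with four compound doses (0.36-46 umol/L), sat 2 hr at RT then 16 hr at 37 C on a 48 hr fibroblast/mesothelial/ECM culture.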
Sfp PPTase inh – inhibitors of Bacillus subtilis Sfp PPTase, optimization followup | 230 compounds, 78% hits | Potency, µM (titrated, usually from 114 µM), hits mostly inhibitors | purified Sfp PPTase enzyme activity, qHTS | shares compounds with NTMT1 inh
HM489 growth – Sfp PPTase inhibitors: growth inhibition of B. subtilis HM489 | B. subtilis HM489 (acpS-) growth, BacTiter-Glo, 5 h | Potency, µM (doses to about 114 µM), most hits filed as inhibitors | shares compounds with NTMT1 inh | AID 540353 | 220 compounds, 50% hits
Sfp PPTase gel – inhibits B. subtilis Sfp PPTase in gel assay; purified Sfp PPTase, gel-based product detection; Potency, µM (titrated, usually from 250 µM), usual class: inhibitors; shares compounds with NTMT1 inh; 220 compounds, 54% hits
Sfp inh gel – inhibits B. subtilis Sfp PPTase in gel-based assay; shares compounds with NTMT1 inh; Potency, µM (highest dose often 250 µM), most hits filed as inhibitors; purified Sfp PPTase, gel-based product detection; 45 compounds, 90% hits
Sfp SAR2 – inhibits B. subtilis Sfp PPTase in second SAR round. purified Sfp enzyme, PPTase activity, qHTS. 230 compounds, 87% hits. Potency, µM (titrated, usually from 57.1 µM), hits mostly inhibitors. shares compounds with NTMT1 inh. AID 602370
hGST A1-1 inh – inhibits hGST A1-1 in Sfp inhibitor counter-screen. 55 tested, under 10 active. shares compounds with NTMT1 inh. hGST A1-1 enzyme activity counter-screen, qHTS. Potency, µM (titrated, usually from 114 µM), usual class: inhibitors
HSD17B4 inh – inhibits human HSD17B4, off-target for HPGD inhibitors. 230 compounds, 10% hits. purified HSD17B4, estradiol/NAD+, NADH fluorescence. shares compounds with NTMT1 inh. Potency, µM (highest dose often 57.1 µM), hits mostly inhibitors. AID 743187
ALDH1A1 inh – inhibits human ALDH1A1, off-target for HPGD inhibitors. shares compounds with NTMT1 inh. recombinant ALDH1A1, NADH fluorescence, propionaldehyde/NAD+. Potency, µM (top dose mostly 57.1 µM), actives largely listed as inhibitors. 230 compounds, 93% hits
Numbers stand for hits; 0 = inactive; ? = inconclusive; - = no result shown; [ ] = remark or other dose. Hits are enriched below; roughly 4% of the tested compounds scored in any of these assays. Unless noted, calls follow the shape of the dose curve; as a rule, active = well fitted curve in the direction sought with a large enough effect; inconclusive = small, poorly fitted or top-dose-only effect, or another doubt; inactive = no such curve, though single readings can be large; an effect the other way counts as inactive or inconclusive.

SMILES | p53null 39C tox | GALC G270D act | p53null 32C tox | NTMT1 inh | GPR32 ag | OvCa metastasis | Sfp PPTase inh | HM489 growth | Sfp PPTase gel | Sfp SAR2 | HSD17B4 inh | ALDH1A1 inh | others
Cc1ccnc(NC(=S)N2CC3CN(c4cccc(C(F)(F)F)c4)CC3C2)c1 (stereo unspecified) | - | - | - | ? | - | - | 3.7µM | 5.9µM | 4.8µM | 0.73µM | 0 | 7.6µM | Sfp inh gel=1.7µM;hGST A1-1 inh=?
Cc1ccnc(NC(=S)NC2CCN(c3cccc(C(F)(F)F)c3)CC2)c1 | - | - | - | - | - | - | ? | ? | ? | ? | 24µM | 19µM
COc1cccc(CNCCSc2nnnn2C)c1OCc1ccc(Cl)cc1Cl | 0 | 0 | 0 | 0 | ? | ? | - | - | - | - | - | -
Cc1ccnc(NC(=S)N2CCc3ccccc3C2)c1 | - | - | - | ? | - | - | 9.4µM | 33µM | 3.2µM | 1µM | 0 | 3µM
COc1cccc(CNc2ccc([S+](=O)([O-])Nc3cc4ccccc4s3)cc2)c1O | - | - | - | 0 | - | - | - | - | - | - | - | -
CCN(C(=O)c1ccccc1OC)c1cc2c(cc1N1CCNC[C@H]1C)n(C)c(=O)n2C | - | - | - | 0 | - | - | - | - | - | - | - | -
Cc1ccnc(NC(=S)N[C@@H]2CCN(c3cccc(C(F)(F)F)c3)C2)c1 | - | - | - | 0 | - | - | ? | ? | 0 | ? | 0 | 24µM | Sfp inh gel=0;hGST A1-1 inh=?
FC(F)(F)c1ccc(N2CCN(C(=S)Nc3ccccn3)CC2)cc1 | - | - | - | ? | - | - | 2.4µM | 21µM | 5µM | 0.58µM | 0 | 2.4µM
Cc1ccnc(NC(=S)N2CCNCC2)c1 | - | - | - | ? | - | - | 0 | ? | 0 | 14µM | 0 | 27µM
Cc1ccnc(NC(=S)Nc2cccc(C(F)(F)F)c2)c1 | - | - | - | 0 | - | - | 10µM | 12µM | 0 | 23µM | 0 | 22µM | Sfp inh gel=?;hGST A1-1 inh=0.21µM
Fc1ccc(-c2nnc(CCCCSc3nnc(-c4cccc5ccccc45)o3)o2)cc1 | - | - | - | 0 | - | - | - | - | - | - | - | -
Cc1cncc(NC(=S)N2CCN(c3cccc(C(F)(F)F)c3)CC2)c1 | - | - | - | ? | - | - | ? | 0 | ? | ? | 0 | 0
N#Cc1ccccc1CCc1nc2ncc(Br)cc2[nH]1 | - | - | - | 0 | - | - | - | - | - | - | - | -
